Screening results: PubChem BioAssay, NMMLSC
An excerpt weighted towards active compounds, which were near 1.2% of everything screened.
GSH bead fluor: GSH bead compound fluorescence profile; GSH beads flow cytometry, compound fluorescence 488/530 nm; hits give high values; fluorescence (KMESF) at 10 µM; 190,000 tested, 0.25% active; in the data active = fluorescence above about 89;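 note: glutathione beads carrying GST-tagged Bcl family fusion proteins plus one bare bead set; values are compound well signal with DMSO vehicle wells as background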
RGS8-Gao: modulates binding of RGS8 to human Galphao | P09471 | multiplexed bead flow cytometry; actives lie on both sides | response (percent of control binding), % at 10 µM | 220,000 tested, 0.34% active; in the data active = response below about 60% or above about 140%; inactive = in between;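 note: Galphao activated as the GDP aluminium fluoride complex binding bead-coupled RGS8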
RGS4-Gao reg: modulates binding of RGS4 to human Galphao | P09471 | Multiplexed bead flow cytometry; actives lie on both sides | binding response (% of control), % at 10 µM | 220,000 tested, 0.33% active | AID 1415; in the data active = binding response below about 49% or above about 150%; inactive = in between;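 note: fluorescent Galphao activated with aluminum fluoride binding bead-coupled RGS4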
RGS7-Gao: regulators of human RGS7-Galphao interaction; Multiplexed bead flow cytometry, RGS7-Galphao binding; actives lie on both sides; binding response (% of control), % at 10 µM; 220,000 tested, 0.35% active; in the data active = binding response below about 49% or above about 150%; inconclusive = no clear call, values can overlap the other calls; inactive = in between;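 note: fluorescent Galphao held in activated GDP-AlF4 state binding bead-coupled RGS7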
Avidin fluor: avidin bead compound fluorescence profile; AID 1775; 220,000 tested, 0.38% active; Avidin beads, compound fluorescence 488/530 nm, flow cytometry; hits give high values; fluorescence (KMESF) at 10 µM; in the data active = fluorescence above about 47
RGS16-Gao: regulators of human RGS16-Galphao interaction; binding response (% of control), % at 10 µM; 220,000 tested, 0.38% active; O15492+P09471; bead-based flow cytometry RGS16-Galphao binding, fluorescence; actives lie on both sides;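 note: Galphao activated by GDP with aluminum fluoride before binding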
Target sequence (O15492 whole entry, looked up): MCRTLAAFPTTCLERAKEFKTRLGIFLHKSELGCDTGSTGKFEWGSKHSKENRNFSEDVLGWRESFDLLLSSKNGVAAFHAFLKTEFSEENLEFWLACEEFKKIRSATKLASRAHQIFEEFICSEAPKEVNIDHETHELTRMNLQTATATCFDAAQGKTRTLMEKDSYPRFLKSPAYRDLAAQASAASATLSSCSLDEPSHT
Target sequence (P09471 whole entry, looked up): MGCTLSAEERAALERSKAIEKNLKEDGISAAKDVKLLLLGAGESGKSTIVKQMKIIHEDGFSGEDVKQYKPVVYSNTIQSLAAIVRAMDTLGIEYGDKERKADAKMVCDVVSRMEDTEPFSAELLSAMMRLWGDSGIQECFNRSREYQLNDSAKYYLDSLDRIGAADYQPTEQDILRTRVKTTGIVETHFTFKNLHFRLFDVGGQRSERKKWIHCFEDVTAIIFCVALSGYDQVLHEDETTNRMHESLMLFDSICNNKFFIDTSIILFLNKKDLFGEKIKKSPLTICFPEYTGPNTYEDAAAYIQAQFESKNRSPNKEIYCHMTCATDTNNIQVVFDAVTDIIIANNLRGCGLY
RGS-Gao: modulates binding between human RGS4 and Galphao; shares compounds with RGS16-Gao; multiplexed bead flow cytometry, RGS–Galpha-o binding; RGS4–Galpha-o binding response, % at 10 µM; 1,600 tested, 99% active;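 note: fluorescently labeled Galpha-o bound to GDP with aluminium fluoride binding biotinylated RGS beads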
Target sequence (P09471 whole entry, looked up): as above
Target sequence (P49798 whole entry, looked up): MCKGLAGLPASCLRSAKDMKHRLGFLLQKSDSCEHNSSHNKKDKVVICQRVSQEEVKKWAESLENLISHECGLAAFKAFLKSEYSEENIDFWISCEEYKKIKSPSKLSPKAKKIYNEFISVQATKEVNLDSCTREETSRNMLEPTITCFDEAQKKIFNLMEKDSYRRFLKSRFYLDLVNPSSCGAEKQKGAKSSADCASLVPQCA
Biotin-avidin: counter-screen: compounds disrupting biotin binding to avidin beads. shares compounds with RGS16-Gao. streptavidin beads, fluorescein-biotin binding, flow cytometry. inhibition, % at 10 µM. 1,700 tested, under 10 active;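 active = inhibition above 50%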;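 note: median green fluorescence of gated singlet beads compared with DMSO control wells; 0% = DMSO wells and 100% = complete loss of bead fluorescence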
RGS8-Gao single: RGS8-Galphao interaction regulation, single point confirmation; bead-based flow cytometry RGS8-Galphao binding, fluorescence; actives lie on both sides; AID 1836; 1,700 tested, 3% active; binding response (% of control), % at 10 µM; shares compounds with RGS16-Gao; in the data active = binding response below about 72% or above about 130%; inactive = in between;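 note: Galphao activated as GDP AlF4 complex before binding bead RGS8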
RGS7-Gao confirm: confirmation of regulators of human RGS7-Galphao interaction | 1,700 tested, 7.8% active | response (percent of control binding), % at 10 µM | bead-based flow cytometry RGS7-Galphao binding; actives lie on both sides | AID 1837 | shares compounds with RGS16-Gao; in the data active = response below about 75% or above about 130%; inactive = in between;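 note: fluorescent Galphao activated with GDP and aluminum fluoride binding bead-coupled RGS7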
RGS16-Gao conf: RGS16-Galphao interaction regulation, single point confirmation; bead-based flow cytometry, RGS16-Galphao binding; actives lie on both sides; 1,700 tested, 4% active; shares compounds with RGS16-Gao; response (% of control binding), % at 10 µM; AID 1838; in the data active = response below about 74% or above about 130%; inactive = in between;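 note: Galphao activated as the GDP aluminium fluoride complex binding bead-coupled RGS16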
RGS4-Gao single: confirmation of regulators of human RGS4-Galphao interaction; shares compounds with RGS16-Gao; RGS4-Galphao binding, multiplexed bead flow cytometry; actives lie on both sides; binding response (% of control), % at 10 µM; 1,700 tested, 4% active; in the data active = binding response below about 74% or above about 130%; inactive = in between
RGS19-Gao single: confirmation of regulators of human RGS19-Galphao interaction | response (percent of control binding), % at 10 µM | 1,700 tested, 5% active | bead-based flow cytometry RGS19-Galphao binding; actives lie on both sides | shares compounds with RGS16-Gao | AID 1841; in the data active = response below about 50% or above about 160%; inactive = in between;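 note: 100% = no compound control and 0% = blank background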
The depositor's hits bear a star; i = inactive; ? = inconclusive; . = no result given; [ ] = remark or other dose. Unless noted, the rule behind the calls is not given here.

SMILES | GSH bead fluor | RGS8-Gao | RGS4-Gao reg | RGS7-Gao | Avidin fluor | RGS16-Gao | RGS-Gao | Biotin-avidin | RGS8-Gao single | RGS7-Gao confirm | RGS16-Gao conf | RGS4-Gao single | RGS19-Gao single
Cn1c(SCCCC(=O)c2ccc(F)cc2)nnc1-c1ccncc1 | 16 | 99.5 | 100.1 | 101.8 | 9 | 105.2 | . | . | . | . | . | . | .
COc1ccccc1C(CC(=O)Nc1ccc(C)c(C)c1)c1ccc(OC(C)C)cc1 (stereo not drawn) | 17 | 127.9 | 114.5 | 117.6 | 6 | 197.2*[activator] | 114.5* | 2.4 | 98.9 | 90.4 | 96.5 | 95.8 | 60.6
CN=c1scc(-c2cccs2)n1/N=C/c1ccc(O)c(O)c1O | 12 | 86.6 | 90.3 | 92.9 | 4 | 83.3 | . | . | . | . | . | . | .
O=C(O)CSc1c(-c2ccccc2)[nH]c2ccccc12 | 9 | 62.1 | 76.8 | 70.0 | 5 | -3.1* | 76.8* | -1.4 | 100.0 | 97.0 | 98.7 | 100.7 | 90.9
O=C(CNC(=O)c1ccccc1)NCc1ccc(Cl)cc1 | 10 | 101.5 | 104.2 | 150.1*[activator] | 30 | 102.5 | 104.2* | 2.1 | 109.6 | 111.9 | 112.6 | 108.7 | 112.1
Cc1ccc(-c2nn3c(C)nnc3c3ccccc23)cc1S(=O)(=O)NCCO | 24 | 104.7 | 115.5 | 172.4*[activator] | 73* | 110.8 | 115.5* | 1.0 | 98.4 | 96.1 | 97.9 | 102.0 | 87.5
O=C(Nc1ccccc1SCC1CSc2nc3ccccc3c(=O)n21)c1ccccc1Cl (stereo not drawn) | 17 | . | . | . | . | . | . | 1.8 | 99.9 | 75.2* | 87.2 | 87.4 | 51.4
O=C1CCCc2ccccc2N1Cc1cccc(F)c1 | 12 | 100.3 | 99.2 | 98.9 | 20 | 100.0 | . | . | . | . | . | . | .
Cc1cc(C(=O)NN)c(Cl)cc1Cl | . | 26.8* | 20.9* | ? | 0 | 12.7* | . | 1.5 | 111.4 | 106.6 | 107.3 | 104.6 | 106.8
COc1ccccc1C(=O)C1CCCN(C(=O)c2cc(CC(C)C)nc(C)n2)C1 (stereo not drawn) | 9 | 100.8 | 100.1 | 103.9 | 2 | 106.4 | . | . | . | . | . | . | .
Cc1cc(-c2n[nH]c(=S)n2Cc2ccco2)n(C)n1 | 14 | 76.2 | 90.3 | 92.6 | 7 | 10.2* | 90.3* | 0.7 | 101.7 | 105.3 | 97.9 | 101.8 | 88.8
CC(=O)Nc1ccc(NC(=O)c2ccco2)cc1 | 15 | 69.0 | 83.5 | 84.7 | 8 | -100.5* | 83.5* | -1.3 | 102.4 | 96.8 | 101.7 | 101.2 | 93.8
COC(=O)c1ccc(C(=O)N2CCCC(CNC(=O)c3ccccc3Cl)C2)cc1 (stereo not drawn) | 13 | 102.0 | 100.8 | 102.8 | 13 | 103.5 | . | . | . | . | . | . | .
CCOC(=O)N=Nc1c(O)n(C)c2ccccc12 | 17 | 96.8 | 137.2 | 185.7*[activator] | 121* | 92.6 | 137.2* | 1.0 | 100.3 | 65.5* | 92.0 | 71.8* | 102.1
O=C(Nc1ccccc1Br)C1CCN(C(=O)Cc2ccccc2)CC1 | 17 | 89.8 | 96.9 | 96.8 | 6 | 21.0* | 96.9* | 0.9 | 106.0 | 105.0 | 109.0 | 102.6 | 109.7
Cc1cccc(Nc2nc(N)nc(CCl)n2)c1C | . | 98.2 | 104.6 | ? | 7 | 99.9 | . | . | . | . | . | . | .
Cc1cc(NC(=O)CSc2nc(-c3ccc(F)cc3)cs2)no1 | 15 | 90.7 | 87.0 | 85.4 | 14 | 89.3 | . | . | . | . | . | . | .
COc1ccc(OC)c(C2=NOC(C(=O)Nc3ccccc3SC)C2)c1 (stereo not drawn) | 34 | 94.8 | 91.1 | 98.0 | 12 | 95.6 | . | . | . | . | . | . | .
O=C(c1cnsn1)N1CCN(c2ccccc2)CC1 | 23 | 81.5 | 118.5 | 247.6*[activator] | 163* | 102.4 | 118.5* | -0.4 | 102.3 | 100.2 | 99.1 | 99.0 | 94.2
Cc1[nH]n(-c2ccccc2)c(=O)c1/C=N/Nc1nncc(-c2ccccc2)n1 | 17 | . | . | . | . | . | . | 1.1 | 95.2 | 89.3 | 91.0 | 93.0 | 58.6
N#CC1=C(N)Oc2c(ccc3cccnc23)C1c1ccccc1 (stereo not drawn) | . | 105.5 | 103.1 | ? | 6 | 104.0 | . | . | . | . | . | . | .
CCN(CC)c1ccc(NC(=O)Nc2cccc(C(C)=O)c2)cc1 | 36 | 5.3* | -7.5* | -3.4* | -5 | -17.1* | . | 1.1 | 96.9 | 93.8 | 97.2 | 91.6 | 95.6
C#CCOC(=O)C(NC(=O)c1ccccc1)=C(C)C | 40 | 82.7 | 77.8 | 89.7 | 0 | -38.4* | 77.8* | 1.0 | 102.6 | 102.4 | 102.5 | 101.8 | 101.1
CC1CCCC(C)N1S(=O)(=O)c1ccc(S(=O)(=O)NCc2ccccc2)cc1 (stereo not drawn) | 22 | 70.9 | 89.8 | 92.0 | 3 | 22.2* | 89.8* | 1.1 | 95.7 | 103.4 | 99.0 | 98.6 | 109.5
CN(C)S(=O)(=O)c1cc(NC(=O)COC(=O)Cc2ccc(Br)cc2)ccc1Cl | 9 | 56.5* | 77.8 | 82.6 | 2 | 12.4* | 77.8* | -1.5 | 98.6 | 97.8 | 98.5 | 99.8 | 103.7
SMILES | GSH bead fluor | RGS8-Gao | RGS4-Gao reg | RGS7-Gao | Avidin fluor | RGS16-Gao | RGS-Gao | Biotin-avidin | RGS8-Gao single | RGS7-Gao confirm | RGS16-Gao conf | RGS4-Gao single | RGS19-Gao single
C=C(C)c1cccc(C(C)(C)NC(=O)NCCCN2CCCC2=O)c1 | 22 | 104.0 | 106.1 | 110.0 | 16 | 108.8 | . | . | . | . | . | . | .
O=C1C2C3c4ccccc4C(c4ccccc43)C2C(=O)N1c1cccnc1 (stereo not drawn) | 11 | 72.6 | 88.0 | 85.5 | 7 | 24.4* | 88.0* | 0.2 | 99.9 | 101.8 | 102.3 | 102.4 | 97.1
CC(C)(C)NC(=O)NC(=O)COC(=O)c1cc[n+]([O-])cc1 | 22 | 121.3 | 125.9 | 212.5*[activator] | 207* | 232.1 | 125.9* | -1.2 | 100.1 | 96.3 | 100.8 | 98.8 | 103.3
CC(=O)Nc1ccc(Nc2ccc(N3C(=O)CCCC3=O)cc2[N+](=O)[O-])cc1 | 6 | 52.9* | 45.8* | 47.4* | 0 | 32.7 | . | -3.1 | 104.9 | 102.7 | 106.8 | 103.4 | 94.4
COc1ccc(CC2CCOC2=O)cc1 (stereo not drawn) | 37 | 91.6 | 94.4 | 96.5 | 10 | -30.9* | 94.4* | -1.1 | 102.0 | 106.2 | 103.8 | 104.9 | 93.7
CC(C)=NOc1cc(NC(=O)CCl)cc([N+](=O)[O-])c1 | 13 | 102.0 | 101.3 | 99.7 | 4 | 106.2 | . | . | . | . | . | . | .
